For 54 molecules, max fluorescein-equivalent concentration results are on record in PubChem BioAssay AID593 (National Center for Advancing Translational Sciences (NCATS), 2007).

SMILES strings stand for the structures. Among all 59,000 compounds or so, about 540 (0.92%) were called active. Inconclusive results (about 33%) are left out. Cut-off read from the data, not from the text of the source: active = max fluorescein-equivalent concentration above about 10 nM; inconclusive = between about 1.1 nM and that limit; inactive = weaker than that. What follows is part of a selection rich in actives, with near analogues and random picks from the rest.

The nature of this assay: qHTS Assay for Spectroscopic Profiling in Fluorescein Spectral Region. The note with it: Compound autofluorescence, 480/540 nm; max fluorescein-equivalent concentration: stronger effect = higher value; outcome: fluorescein-equivalent. The text has this:
NIH Molecular Libraries Screening Centers Network [MLSCN]
NIH Chemical Genomics Center [NCGC]
Occasionally, the artifactual effect may originate from the compound's own spectral or other biophysical properties which generally tend to track its assay concentration. Pre-screening/profiling the library with respect to the compounds' spectral properties should help one exclude false positives early on. While the most informative fluorescent profiling data set is obtained by performing a full excitation and emission scan of each well by using a monochromator-based plate reader, such an approach is practical only on a very limited scale as scanning each well requires long time. An alternative approach, applied here, is to perform plate reader scans using selected excitation and emission wavelength pairs to generate a multidimensional relational database that correlates compound concentration and the respective relative fluorescence intensity at a given wavelength set. A standard curve of fluorescein present on each plate as six-point concentration series, was used to compute a normalized fluorescence response, termed dye-equivalent concentration, for each compound at each concentration.
NCGC Assay Protocol Summary:
100 mM Tris buffer, pH 8.0
The wells in columns 1 through 4 of a Kalypsys polypropylene 1536-well compound plate were filled with standard solutions of fluorophore corresponding to the spectral region of interest. Solutions of Fluorescein were placed in the following wells: Q1, R1: 3 mM, Q2, R2: 300 uM, Q3, R3: 30 uM, Q4, R4: zero (DMSO), S1, T1: 3 uM, S2, T2: 900 nM, S3, T3: 300 nM, S4, T4: zero (DMSO).
Six uL of buffer were dispensed to 1536-well Greiner black plates. Compounds and dye standards (23 nL) were transferred via Kalypsys PinTool. The plates were incubated for 15 min at room temperature, and then read on ViewLux (Perkin-Elmer) High-throughput CCD imager using 480 nm and 540 nm excitation and emission filter set.
Keywords: NIH Roadmap, MLSCN, MLI, MLSMR, qHTS, NCGC, Fluorescein, Fluorescent Profiling.
(In general: Quantitative high-throughput screening tests each substance at several concentrations.)
For the molecule `CCn1c(=N)c(C(=O)NCCCOC)cc2c(=O)n3cccc(C)c3nc21`, the max fluorescein-equivalent concentration result was “inactive”. `Oc1c(Br)cc(CN(Cc2cc(Br)c(O)c(Br)c2)C2CCCCC2)cc1Br`: the max fluorescein-equivalent concentration entry was “inactive”.

For `CC1(C)Cc2cccc(OCC(=O)Nc3nccs3)c2O1`, the max fluorescein-equivalent concentration result is “inactive”. For the molecule `CN(C)CCCn1c2ccccc2c2cnccc21`, the max fluorescein-equivalent concentration result is “inactive”. In the case of `Cc1cccn2c(=O)c3cc(C(=O)N4COCC4(C)C)n(C)c3nc12`, the max fluorescein-equivalent concentration entry was “inactive”.

For the molecule `CCCCOc1ccccc1/C=c1/sc2nc(-c3oc4ccccc4c3C)nn2c1=O`, the max fluorescein-equivalent concentration entry is “inactive”. The same measure for `CCn1c(Cc2ccccc2)nnc1SCC(=O)Nc1ccccc1`: “inactive”; for `CCc1ccc2oc(-c3ccc(N)cc3)nc2c1`: “inactive”. Turning to `CCCCC(=O)Nc1ccc(C(=O)NCCCn2ccnc2)cc1`, the max fluorescein-equivalent concentration result was “inactive”.

As to `CC1(C)Cc2ccccc2-c2nnc(-c3cccc(O)c3)n21`, the max fluorescein-equivalent concentration entry is “inactive”. Consider `c1ccc(CSCCc2ccncc2)cc1`, for which the max fluorescein-equivalent concentration result was “inactive”. The same measure for `CCN(CC)S(=O)(=O)c1ccc2nc(CSc3nnnn3-c3ccc(O)cc3)[nH]c2c1`: “inactive”. With `C=CCn1c(C)cc(C(=O)CN2C(=O)c3ccccc3C2=O)c1C`, the max fluorescein-equivalent concentration result is “inactive”. Regarding `COc1ccc(-c2nc(SCC(=O)N3CCOCC3)n[nH]2)cc1`, the max fluorescein-equivalent concentration entry was “inactive”.

For `CCOc1ccc2nc(N3CCCN(C(=O)Nc4ccccc4C)CC3)c(C#N)cc2c1`, the max fluorescein-equivalent concentration is 29 nM (active). `FC(F)(F)c1nnc2sc(-c3ccco3)nn12`: the max fluorescein-equivalent concentration result was “inactive”. In the case of `COC(=O)C1=C(C)OC(N)=C(C#N)C1c1cc(OC)ccc1OC` (centres undefined), the max fluorescein-equivalent concentration result was “inactive”.

On to `Cc1cc(NC(=O)Nc2ccccc2)n(-c2ccccc2)n1`, for which the max fluorescein-equivalent concentration result is “inactive”. In the case of `O=C(c1ccco1)N1CCC2(CC1)CN(c1ncccn1)C2`, the max fluorescein-equivalent concentration entry is “inactive”. For `COc1ccc2oc(=O)c(C(=O)N3CCCc4ccccc43)cc2c1`, the max fluorescein-equivalent concentration entry was “inactive”.

Regarding `O=C(COc1cccc(-n2cnnn2)c1)NCCC1=CCCCC1`, the max fluorescein-equivalent concentration result is “inactive”. For the molecule `COc1cccc(Nc2ncc3ncc(=O)n(C4CC4)c3n2)c1`, the max fluorescein-equivalent concentration entry was “inactive”. Consider `Cc1ccc(C(c2nnnn2CS(=O)(=O)c2ccc(C)cc2)N2CCC(C(N)=O)CC2)cc1` (centres undefined), for which the max fluorescein-equivalent concentration entry was “inactive”.

On to `COc1ccc(-c2c3c(=O)n(C)c(=O)n(C)c3cn2NC(C)=O)cc1`, for which the max fluorescein-equivalent concentration entry was “inactive”. With `CC12CCC(C(=O)N(CCC#N)CCC#N)(CC1=O)C2(C)C` (centres undefined), the max fluorescein-equivalent concentration entry was “inactive”. As to `CCOC(=O)c1cc2occc2n1CC(=O)NC1CCC(C)CC1` (centres undefined), the max fluorescein-equivalent concentration entry was “inactive”. The same measure for `COc1ccc(C2C3=C(CC(C)(C)CC3=O)Oc3ncn4nc(-c5cccnc5)nc4c32)cc1OC` (centres undefined): “inactive”; for `O=S(=O)(NCCOc1cccc2cccnc12)c1ccc(F)cc1`: “inactive”. The same measure for `CC1(C)C(=O)C2(CCCCC2)C(=O)OC1c1cccs1` (centres undefined): “inactive”; for `O=c1[nH]c(=O)n([C@H]2C[C@H](O)[C@H](CO)O2)cc1Br`: “inactive”. For `COc1ccc(C(c2nnnn2Cc2cccs2)N2CCN(c3ccccc3)CC2)cc1OC` (centres undefined), the max fluorescein-equivalent concentration result is “inactive”. Turning to `Cc1cc(C)c2[nH]c(=O)c(C(c3nnnn3Cc3ccc4c(c3)OCO4)N3CCCC3)cc2c1` (centres undefined), the max fluorescein-equivalent concentration result is “inactive”.

Consider `CCNc1ncc2ncc(=O)n(Cc3cccc(OC)c3)c2n1`, for which the max fluorescein-equivalent concentration entry is “inactive”. In the case of `CCOC(=O)C1(Cc2ccc(O)cc2)NC(c2ccccc2F)C2C(=O)N(C)C(=O)C21` (centres undefined), the max fluorescein-equivalent concentration result was “inactive”. As for `COCCNC(=O)C(C#N)c1nc2ccccc2nc1N1CCN(Cc2ccc3c(c2)OCO3)CC1` (centres undefined), the max fluorescein-equivalent concentration result is “inactive”. As to `COc1cccc(NC(=O)CN(C)S(=O)(=O)c2ccc(C)cc2)c1`, the max fluorescein-equivalent concentration result was “inactive”. With `CN1CCN(c2ccc(NC(=O)COc3ccc(Cl)cc3Cl)cc2)CC1`, the max fluorescein-equivalent concentration result is “inactive”. Take `O=S(=O)(O)c1ccc(O)c2ncccc12.O=S(=O)(O)c1ccc(O)c2ncccc12.[Zn]`: the max fluorescein-equivalent concentration entry is “inactive”.

Consider `O=C(c1ccc([N+](=O)[O-])cc1)[C@@H](Br)[C@@H](Br)c1ccnc2ccccc12`, for which the max fluorescein-equivalent concentration result is “inactive”. In the case of `COc1cccc(Cn2c(=O)c(C)nc3cnc(Oc4ccccc4)nc32)c1`, the max fluorescein-equivalent concentration result was “inactive”. The same measure for `Cn1c(SCC(=O)c2cccs2)nnc1-c1ccco1`: “inactive”. `CCOc1ccc2[nH]c(=O)c(CN(CCCO)C(C)=O)cc2c1`: the max fluorescein-equivalent concentration entry is “inactive”. Turning to `COC(=O)c1ccc2c(=O)n(CC3CCCO3)c(=S)[nH]c2c1` (centres undefined), the max fluorescein-equivalent concentration result was “inactive”. With `CN1C(=O)C[C@H](c2ccccc2)C1=O`, the max fluorescein-equivalent concentration entry was “inactive”. In the case of `CNC(=O)c1cc2c(ccc3ccccc32)oc1=N`, the max fluorescein-equivalent concentration result was “inactive”. Turning to `O=C(NCc1ccco1)c1sc2cccc(F)c2c1Cl`, the max fluorescein-equivalent concentration result is “inactive”. Consider `Cc1ccc(C(=O)CSc2nc3ccccc3c(=O)n2N)o1`, for which the max fluorescein-equivalent concentration entry is “inactive”. The same measure for `COc1ccc(C(=O)N2CCC[C@@]3(CCN(C(=O)NC(C)C)C3)C2)cc1`: “inactive”; for `COc1ccc(OC)c(S(=O)(=O)Nc2ccccc2F)c1`: “inactive”; for `CC(=O)c1ccc(NC(=O)N[C@@H](Cc2ccccc2)C(=O)O)cc1`: “inactive”. Regarding `S=c1[nH]nc(SCc2ccccc2Cl)c2[nH]cnc12`, the max fluorescein-equivalent concentration result was “inactive”.

For `Cc1cc2c(cc1C)NC1=C(N2)O[C@H](c2c[nH]c3ccc(COc4ccccc4)cc23)C1=O`, the max fluorescein-equivalent concentration result is “inactive”. On to `CN1CCN(Cc2nc3c(c(=O)n(C)c(=O)n3C)n2Cc2cccc3ccccc23)CC1`, for which the max fluorescein-equivalent concentration result is “inactive”.

For `CC(=NC1CCN(Cc2ccccc2)CC1)c1c(O)[nH]c(=O)[nH]c1=O`, the max fluorescein-equivalent concentration entry is “inactive”.
